This is a sample that favours compounds with a hit; in the whole collection about 3.8% have one here.
ADAM10 inh: inhibits human ADAM10; inhibition, % at 7 µM; recombinant ADAM10, EDANS/DABCYL FRET peptide cleavage, 3 h; 370,000 tested, 0.62% active; O14672;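 active means inhibition above a per-campaign cutoff equal to the mean of compounds falling between control-based bounds plus 3 SD, cut at about 20% in these data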
Target sequence (O14672 214-748 limits assumed): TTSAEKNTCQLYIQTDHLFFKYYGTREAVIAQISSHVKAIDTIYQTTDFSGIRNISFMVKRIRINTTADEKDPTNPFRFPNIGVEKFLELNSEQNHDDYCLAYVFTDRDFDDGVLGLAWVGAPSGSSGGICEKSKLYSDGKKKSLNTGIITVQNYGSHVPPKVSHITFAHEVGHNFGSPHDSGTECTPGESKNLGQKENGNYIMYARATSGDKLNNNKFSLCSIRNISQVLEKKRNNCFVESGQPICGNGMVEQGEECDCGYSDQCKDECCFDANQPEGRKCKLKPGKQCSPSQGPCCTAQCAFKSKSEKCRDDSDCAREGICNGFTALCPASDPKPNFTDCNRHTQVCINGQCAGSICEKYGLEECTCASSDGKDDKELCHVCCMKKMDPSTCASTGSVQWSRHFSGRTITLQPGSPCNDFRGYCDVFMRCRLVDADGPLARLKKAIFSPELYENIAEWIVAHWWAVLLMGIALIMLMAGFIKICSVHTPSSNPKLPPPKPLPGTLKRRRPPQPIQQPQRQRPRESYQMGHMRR
KLK7 zymogen act: activators of human kallikrein-7 zymogen; 370,000 tested, 0.9% active; activation, % at 7 µM; purified proKLK7, EDANS-DABCYL substrate fluorescence; 100% is mature enzyme control, 0% vehicle; AID 652039; P49862;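 active means activation above the mean of all tested compounds plus 3 SD, computed per campaign excluding outliers beyond control limits, cut at about 13% in these data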
Target sequence (P49862 whole entry, looked up): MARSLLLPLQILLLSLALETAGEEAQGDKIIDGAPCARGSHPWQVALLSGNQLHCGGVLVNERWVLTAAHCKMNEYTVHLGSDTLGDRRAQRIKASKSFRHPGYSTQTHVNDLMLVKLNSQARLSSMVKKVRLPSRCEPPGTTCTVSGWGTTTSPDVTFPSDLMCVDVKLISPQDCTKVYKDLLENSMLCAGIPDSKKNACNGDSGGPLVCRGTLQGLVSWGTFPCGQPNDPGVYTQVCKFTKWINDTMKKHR
rRNA inh HTS: inhibitors of bacterial rRNA selective over humanized ribosomes; E. coli WT GFP vs humanized-ribosome RFP mutants, fluorescence, 24 h; stronger effect = lower value; DMSO median 0, no signal -100; GFP signal change (wild-type ribosome), % (concentration not given with the values); 350,000 tested, 1.6% active;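 active means significant combined selectivity score with lowered wild-type GFP, culture density cut under 30%, mutant RFP and density less affected; inactive means any of these conditions unmet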
FGF22 binding: FGF22 (human) thermal shift binding. recombinant FGF22 thermal shift, SYPRO orange fluorescence; percent of sucrose octasulfate shift, DMSO zero. AID 651658. Q9HCT0. 340,000 tested, 1.5% active. activity (Tm shift, normalised), % at 9.99 µM;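 active means mean Tm shift, scaled 0 neutral to 100 positive control, at about 1.3% or above, every replicate too, limit read from the data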
ADAM17 inh: ADAM17 inhibition, QFRET primary screen; P78536; inhibition, % at 6.95 µM; 370,000 tested, 0.83% active; recombinant ADAM17, EDANS/DABCYL FRET peptide cleavage; AID 720648;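 active means inhibition above the mean of compounds lying between control limits plus 3 SD, set per campaign, cut at about 8.5% in these data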
KLK7 act conf: confirmation of human kallikrein-7 zymogen activators | shares compounds with KLK7 zymogen act | AID 686949 | purified proKLK7, EDANS-DABCYL substrate fluorescence; scaled: vehicle 0, mature enzyme 100 | 3,200 tested, 68% active | activation, % at 7 µM;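 active means activation, as change over the incubation, above the mean of all tested compounds plus 3 SD, cut at about 13% in these data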
EDANS-DABCYL int: optically interferes with EDANS-DABCYL signal, flagging KLK7 hits; 3,200 tested, 80% active; EDANS-DABCYL substrate fluorescence interference, no enzyme, 4 h; solvent 0%, active enzyme control 100%; activation, % at 7 µM; shares compounds with KLK7 zymogen act;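 active means activation above the all-compound mean plus 3 SD, ignoring values outside control-based bounds, cut at about 4.8% in these data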;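 further: value is the 4 h activation minus the activation read at time zero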
EDANS interf: EDANS fluorescence interference in dose response, no enzyme; shares compounds with KLK7 zymogen act; EDANS-DABCYL peptide fluorescence interference; EC50, µM; 250 tested, 20% active;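 active means compounds that raise the fluorescence signal in this interference counterscreen, with EC50 at or below 10 µM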;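 further: intact quenched peptide substrate alone read at 355 nm excitation and 520 nm emission; signal is fluorescence gain from T0 to T4 after four hours at room temperature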
Each line names hits and unclear results; the compound was inactive in the other large screens (follow-up assays come after a bar, where shown).

N=c1c(C(=O)NC2CCCCC2)cc2c(=O)n3ccccc3nc2n1CC1CCCO1 (stereo unspecified)	KLK7 zymogen act 53.0 | KLK7 act conf inactive | EDANS-DABCYL int 20.9
C[C@H]1CN([C@@H](C)CO)C(=O)c2cc(NS(=O)(=O)c3cn(C)cn3)ccc2O[C@H]1CN(C)S(=O)(=O)c1ccccc1	none (no result: ADAM10 inh, KLK7 zymogen act, ADAM17 inh)
COc1ccccc1N1CCN(CC(O)COc2ccc(C)cc2C)CC1 (stereo unspecified)	none
N#Cc1ccc2c(c1)nc1ccccn12	KLK7 zymogen act 21.4 | KLK7 act conf 27.4 | EDANS-DABCYL int 23.2 | EDANS interf inactive
COc1ccc(N(CC(=O)NCc2ccc(F)cc2)C(=O)c2snc(C(N)=O)c2N)cc1OC	KLK7 zymogen act 15 | KLK7 act conf inactive | EDANS-DABCYL int inactive
O=C(CC(=O)c1ccccc1)Nc1ccccn1	KLK7 zymogen act 21 | KLK7 act conf inactive | EDANS-DABCYL int inactive
CCN(CC)Cc1c(O)c(Cl)cc2c3c(c(=O)oc12)CCCC3	KLK7 zymogen act 49.4 (no result: rRNA inh HTS, FGF22 binding) | KLK7 act conf 66.5 | EDANS-DABCYL int 74.6
Cc1coc2c1c(C)cc1oc(=O)c(CC(=O)NCCC(=O)O)c(C)c12	KLK7 zymogen act 30.2 | KLK7 act conf 63.5 | EDANS-DABCYL int 74.8
COc1ccc2oc3ccccc3c(=O)c2c1	KLK7 zymogen act 25 | KLK7 act conf 70 | EDANS-DABCYL int 62
CC1c2[nH]c3ccccc3c2CCN1S(C)(=O)=O (stereo unspecified)	none (no result: rRNA inh HTS, FGF22 binding)
O=C(CN(Cc1ccccc1)S(=O)(=O)c1ccccc1)N/N=C/c1ccc([N+](=O)[O-])cc1	none (no result: rRNA inh HTS, FGF22 binding)
COCC(=O)Nc1ccc2c(c1)OC[C@@H](C)N(Cc1cncnc1)C[C@@H](C)[C@@H](OC)CN(C)C2=O	none (no result: ADAM10 inh, KLK7 zymogen act, FGF22 binding, ADAM17 inh)
CCN(CC)CCCNc1oc(/C=C/c2ccccc2)nc1C#N	KLK7 zymogen act 104 | KLK7 act conf 28 | EDANS-DABCYL int 18 | EDANS interf inactive
Cc1ccc2[nH]c(=O)c3cc(C(=O)NCCN4CCN(C)CC4)sc3c2c1	KLK7 zymogen act 17 | KLK7 act conf inactive | EDANS-DABCYL int inactive
CCC(=O)N[C@@H]1C=C[C@H](CC(=O)NCC2CC2)O[C@@H]1CO	none (no result: ADAM10 inh, KLK7 zymogen act, FGF22 binding, ADAM17 inh)
C/C(=N\NC(=O)c1cc(-c2ccc(C)s2)nc2ccccc12)c1cccnc1	KLK7 zymogen act 65.7 | KLK7 act conf inactive | EDANS-DABCYL int inactive
CCCCOC(=O)Oc1ccc2c(=O)c(Oc3cccc(C)c3)coc2c1	KLK7 zymogen act 43 | KLK7 act conf 85 | EDANS-DABCYL int 65 | EDANS interf 8.2
CCC(=O)Nc1ccc2c(c1)C(=O)N(C)[C@H]1CC[C@@H](CC(=O)N3CCCCC3)O[C@H]1CO2	none (no result: ADAM10 inh, KLK7 zymogen act, ADAM17 inh)
CCN1C(=O)c2cccc3c(S(=O)(=O)N(C)C)ccc1c23	KLK7 zymogen act 65 | KLK7 act conf 73 | EDANS-DABCYL int 75
CC1CN(Cc2cc(=O)oc3cc(O)c(Cl)cc23)CC(C)O1 (stereo unspecified)	KLK7 zymogen act 87 | KLK7 act conf 73 | EDANS-DABCYL int 70
O=C(C[C@H]1C/C=C\CC[C@@H](Cc2ccc(F)cc2)C(=O)OC[C@H]2CCCN2C1=O)N[C@H](CO)Cc1ccccc1	none
CC(=O)N(C)c1ccc(N=Nc2c(C)[nH]n(-c3ccccc3)c2=O)cc1	none
CC(=O)N1CC2(NC(=O)c3ccccc3N2)c2ccccc21 (stereo unspecified)	KLK7 zymogen act 19 | KLK7 act conf 17 | EDANS-DABCYL int 18
NC(=O)c1nsc(C(=O)N(c2ccccc2)C(C(=O)NC2CCCCC2)c2ccc(O)cc2)c1N (stereo unspecified)	KLK7 zymogen act 13 | KLK7 act conf inactive | EDANS-DABCYL int 31
COc1ccc(NC(=O)c2ccco2)cc1NC(=O)c1cccs1	none (no result: rRNA inh HTS, FGF22 binding)
Cn1c(=O)c2c(-c3ccccc3)n(-n3cnnc3)cc2n(C)c1=O	KLK7 zymogen act 14 (no result: rRNA inh HTS, FGF22 binding) | KLK7 act conf inactive | EDANS-DABCYL int 6.8
Cc1cc(C)nc(NC(=O)c2ccc([N+](=O)[O-])o2)n1	KLK7 zymogen act 133 | KLK7 act conf 151 | EDANS-DABCYL int 146
COc1ccc2cc(C3=CC(=O)CCC3)ccc2c1	KLK7 zymogen act 24 | KLK7 act conf inactive | EDANS-DABCYL int inactive
CC(C)OCCOc1ccc2oc(-c3ccco3)cc(=O)c2c1	KLK7 zymogen act 24 | KLK7 act conf 37 | EDANS-DABCYL int inactive | EDANS interf inactive
COc1ccc(OC)c2c(N3CCN(C)CC3)cc(C(F)(F)F)nc12	KLK7 zymogen act 13.2 (no result: rRNA inh HTS, FGF22 binding) | KLK7 act conf inactive | EDANS-DABCYL int 15.0
CN(C)c1ccc(NS(=O)(=O)c2cccc(Cl)c2)cc1	none (no result: rRNA inh HTS, FGF22 binding)
CNC[C@H]1Oc2cc(-c3ccncc3)ccc2S(=O)(=O)N([C@@H](C)CO)C[C@H]1C	none (no result: ADAM10 inh, KLK7 zymogen act, ADAM17 inh)
COC(=O)c1cc(Cl)ccc1NCC(N)c1ccccc1 (stereo unspecified)	KLK7 zymogen act 18 | KLK7 act conf inactive | EDANS-DABCYL int inactive
C[C@H](NC(=O)c1nc[nH]c1C(=O)NCc1ccc(CNC(=O)OC(C)(C)C)cc1)C(=O)OC(C)(C)C	none
Oc1ccccc1C=Nc1ccccc1-c1nc2ccccc2[nH]1	KLK7 zymogen act 77 (no result: rRNA inh HTS, FGF22 binding) | KLK7 act conf inactive | EDANS-DABCYL int inactive
O=C(C[C@H]1C[C@@H]2c3cc(NC(=O)CC4CC4)ccc3O[C@@H]2[C@@H](CO)O1)NCc1ccccc1F	none (no result: ADAM10 inh, KLK7 zymogen act, ADAM17 inh)
COCC(=O)Nc1ccc2c(c1)C(=O)N(C)C[C@@H](OC)[C@H](C)CN(Cc1ccccc1C(=O)O)[C@H](C)CO2	none (no result: ADAM10 inh, KLK7 zymogen act, ADAM17 inh)
O=C(C[C@@H]1CC[C@@H](NC(=O)C2CCC2)[C@H](CO)O1)Nc1nccs1	none (no result: ADAM10 inh, KLK7 zymogen act, ADAM17 inh)
O=C(c1cc(F)ccc1F)C1CCCN(C(=O)CCc2cnccn2)C1 (stereo unspecified)	none
Cc1ccc(C2Oc3ccccc3C3=C2C(c2cccs2)n2ncnc2N3)cc1 (stereo unspecified)	none (no result: rRNA inh HTS, FGF22 binding)
CCCN1C[C@@H](C)[C@@H](OC)CN(C)C(=O)c2ccc(NC(=O)Nc3ccccc3F)cc2OC[C@H]1C	none (no result: ADAM10 inh, KLK7 zymogen act, ADAM17 inh)
CCOc1ccccc1C1C2=C(COC2=O)Nc2cc3c(cc21)OCO3 (stereo unspecified)	KLK7 zymogen act 16, rRNA inh HTS -24 | KLK7 act conf inactive | EDANS-DABCYL int inactive
O=C(N[C@@H]1CC[C@@H](CCNS(=O)(=O)c2ccc(F)cc2)O[C@H]1CO)c1cnccn1	none (no result: ADAM10 inh, KLK7 zymogen act, ADAM17 inh)
CCOC(=O)Cn1nc(-c2ccc(Cl)cc2)ccc1=O	none (no result: rRNA inh HTS, FGF22 binding)
CCCC#Cc1cnc2c(c1)C(=O)N([C@@H](C)CO)C[C@H](C)[C@H](CN(C)Cc1ccc3c(c1)OCO3)O2	none (no result: ADAM10 inh, KLK7 zymogen act, ADAM17 inh)
COCCNC(=O)/C(C#N)=C/c1c(N2CCN(C)CC2)nc2c(C)cccn2c1=O	none
